A selection: hits, their analogues and other compounds. The true share with any hit is near 15%.
Gal4-VP16 FLuc: counter-screen for ROR gamma inhibitors: Gal4-VP16 reporter. Drosophila S2 Gal4-VP16 UAS-luciferase, luminescence, 20 h. Potency, µM (titrated, usually from 53.6 µM), for inactives: at the top dose activity, negative = inhibition, hits mostly inhibitors. 3.5% of 310,000 active. AID 2546;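 note: Gal4-VP16 expression switched on by copper sulfate through the metallothionein promoter; nearly all actives have a fitted effect of over 50% in size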
TDP1 cell CPT: DT40-hTDP1 cell growth loss with CPT; Potency, µM (titrated, usually from 46.2 µM), inactives show at the highest dose activity change, negative = growth inhibition, hits mostly inhibitors; chicken DT40 Tdp1-/-;hTDP1 cells + 20 nM CPT, ATP luminescence, 48 h; AID 686979; 12% of 420,000 active; note: nearly all actives have a fitted effect of over 55% in size
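Chicken DT40 Tdp1-/- cells stably complemented with human TDP1 were seeded at 400 cells/well in medium containing 20 nM camptothecin, exposed to pin-transferred compounds, and grown at 37 °C for at least 48 hr. Viability was read as ATP luminescence.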
DT40 TDP1 no CPT: qHTS for Inhibitors of human tyrosyl-DNA phosphodiesterase 1 (TDP1): qHTS in cells in absence of CPT; Potency, µM (titrated, usually from 46.2 µM), inactives show top-dose activity change, negative = growth inhibition, usual class: inhibitors; DT40 Tdp1-/- hTDP1 cells, no CPT, ATP luminescence, 48 h; 15% of 420,000 active; note: nearly all actives have a fitted effect of over 55% in size
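Camptothecin absent (DMSO only). Human TDP1-complemented DT40 knockout cells, 400 cells/well, 37 °C for minimum 48 hr; ATP measured via CellTiter-Glo, 30 min dark incubation, luminescence.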
RORgamma inh: inhibitors of mouse ROR gamma transcriptional activity; Drosophila S2 Gal4-RORgamma UAS-luciferase reporter, 20 h; Potency, µM (highest dose often 53.6 µM), for inactives: top-dose activity change, negative = inhibition, actives largely listed as inhibitors; 5.4% of 310,000 active; AID 2551; note: nearly all actives have a fitted effect of over 60% in size
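ROR gamma transcriptional activity was tracked as Gal4-UAS luciferase output in stably transfected Drosophila Schneider cells, with compound added 1 hr before 700 uM copper sulfate induction and a 20 hr ambient-temperature incubation.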
ELG1 DNA repair: ELG1-dependent DNA repair inhibition; 2.3% of 330,000 active; Potency, µM (highest dose often 46.1 µM), for inactives: top-dose activity change, negative = inhibition, most hits filed as inhibitors; AID 504467; HEK293T ELG1-luciferase reporter, luminescence, 16 h; DNA damage induced by 5-fluorouridine; note: nearly all actives have a fitted effect of over 55% in size
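Quantitative HTS, concentration-response format. 2,000 cells/well co-treated with 5-fluorouridine and compound, 16 hr in 5% CO2 at 37 °C; ONE-Glo luminescence read after 30 min.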
12-LOX inh: ALOX12 (human) lipoxygenase inhibition | purified 12hLO, xylenol orange hydroperoxide absorbance | 1.1% of 580,000 active | AID 1671190 | P18054 | Potency, µM (titrated, usually from 108 µM), for inactives: at the highest dose activity change, negative = inhibition, most hits filed as inhibitors
Target sequence (P18054 whole entry, looked up): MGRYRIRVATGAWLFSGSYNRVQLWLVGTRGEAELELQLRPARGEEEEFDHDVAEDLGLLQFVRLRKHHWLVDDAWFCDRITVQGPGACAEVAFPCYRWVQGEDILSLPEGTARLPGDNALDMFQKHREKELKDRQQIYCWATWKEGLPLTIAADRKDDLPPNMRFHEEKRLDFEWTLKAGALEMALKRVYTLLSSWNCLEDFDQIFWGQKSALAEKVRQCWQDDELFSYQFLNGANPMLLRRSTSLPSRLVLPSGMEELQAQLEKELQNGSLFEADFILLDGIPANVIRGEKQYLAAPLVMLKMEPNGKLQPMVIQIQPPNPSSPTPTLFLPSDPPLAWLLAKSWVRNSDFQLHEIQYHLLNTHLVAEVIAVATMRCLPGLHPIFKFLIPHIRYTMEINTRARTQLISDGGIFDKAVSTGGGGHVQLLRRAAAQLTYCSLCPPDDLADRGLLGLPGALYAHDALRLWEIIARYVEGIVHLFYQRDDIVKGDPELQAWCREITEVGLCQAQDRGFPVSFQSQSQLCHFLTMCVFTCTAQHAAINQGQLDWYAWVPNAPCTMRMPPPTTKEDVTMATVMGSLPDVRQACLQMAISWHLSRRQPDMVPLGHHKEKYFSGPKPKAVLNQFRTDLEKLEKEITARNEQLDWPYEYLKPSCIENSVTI
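Hydroperoxide product was detected by ferrous iron/xylenol orange as the 573 to 405 nm absorbance ratio. Arachidonic acid at 40 uM (final) was turned over for 30 min at room temperature by 150 nM human 12hLO, pH 7.0 Hepes buffer, after 15 min compound preincubation.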
Numbers without * were called inactive; u = inconclusive; x = not tested or not shown; [ ] = remark or other dose. Calls come from the whole dose curve; as a rule, active = well fitted curve in the direction sought with a large enough effect; inconclusive = small, poorly fitted or top-dose-only effect, or another doubt; inactive = no such curve, though single readings can be large; an effect the other way counts as inactive or inconclusive. % is set by controls: 0 for no effect and ±100 for the full control effect; potency is the fitted concentration of half-maximal effect.

SMILES | Gal4-VP16 FLuc | TDP1 cell CPT | DT40 TDP1 no CPT | RORgamma inh | ELG1 DNA repair | 12-LOX inh
COC(=O)c1ccccc1OCCOc1ccccc1C(=O)OC | -0.4% | -1.9% | -16.8% | 20.7% | 10.2% | -2.2%
Cc1ccc2c(c1)nc1n2[C@@H](CNC(=O)c2ccc(C#N)cc2)COC1 | x | x | x | x | x | 16.3%[176 µM]
COCCN1C(=O)[C@@H]2C[C@@H](CN2C(=O)CC(C)(C)C)Oc2ccccc21 | x | x | x | x | x | 12.5%[176 µM]
COc1ccccc1Cc1nc2ccccc2nc1SCC(=O)Nc1ccccc1OC | x | x | x | x | x | 12.7%
CCC1CCCCN1C(=O)COc1c(Br)cc(Br)c2cccnc12 (stereo not drawn) | u | u | u | 12.6µM* | u | -1.6%
O=C(c1cccc(S(=O)(=O)Nc2cc(C(F)(F)F)ccc2Cl)c1)N1CCC1 | x | x | x | x | x | 13.7%
COc1ccccc1N1CCN(C(=O)CCCn2c(=O)[nH]c3ccsc3c2=O)CC1 | -6.2% | -18.8% | u | -2.0% | -17.2% | -6.3%
C=CCNc1nc(C(=O)OC(C)C(=O)Nc2ccc(NC(C)=O)cc2)cs1 (stereo not drawn) | x | x | x | x | x | 1.0%
COc1cc2nc(N3CCCCC3)nc(NC3CCN(Cc4ccccc4)CC3)c2cc1OC | x | 5.01µM* | 3.16µM* | x | x | x
CC(=O)Oc1cc2c(c(C)c1OC(C)=O)CC=C1[C@]3(C)CC[C@]4(C)CC[C@@](C)(C(=O)O)CC4[C@]3(C)CC[C@]12C (stereo partly drawn) | 11.2µM* | 3.66µM* | 4.61µM* | u | x | x
CC(Oc1c(Cl)cccc1Cl)C(=O)NN (stereo not drawn) | x | x | x | x | x | 19.5%
CCc1ccc(C(=O)CSc2nc3ccccc3c(=O)n2CCCN2CCOCC2)cc1 | x | x | x | x | x | 15.0%
CC(C)(C)N1CC(c2nc3ccccc3n2Cc2ccc3ccccc3c2)CC1=O (stereo not drawn) | x | x | x | x | x | -30.7%
CN(C)c1ccc(-c2cncnc2-n2ccnc2)cc1 | -18.5% | u | -22.7% | -27.3% | x | 39.8µM*
CN(C)C(CNC(=O)c1ccc(-c2ccccc2)cc1)c1ccccc1 (stereo not drawn) | -0.3% | u | 18.4µM* | 2.4% | u | u
Cc1oc(-c2ccccc2Cl)nc1CS(=O)(=O)CC(=O)NCCN1CCOCC1 | 7.3% | -1.8% | -9.7% | -0.9% | 16.0% | -0.6%
C=CCC[C@H](Cc1ccc(F)cc1)C(=O)OC[C@@H](C)NC(=O)[C@H](CC=C)CC(=O)N(CCO)Cc1ccccc1 | x | 14.6µM* | 18.4µM* | x | u | -32.5%
O=C(CN1C(=O)c2ccccc2C1=O)OCC(=O)N1CCCCC1 | x | -1.6% | -6.8% | x | 8.2% | 1.3%
Cc1ccc(NC(=O)CN2C(=O)c3ccccc3Sc3ncccc32)c(C)c1 | x | 23.1µM* | 23.1µM* | x | x | -5.7%
Cc1ccc(NS(=O)(=O)c2ccc(-c3csc(C)n3)s2)c(C)c1 | 0.3% | u | 16.4µM* | 30.0% | u | 0.0%
Cc1ccc2nc(-c3ccncc3)c(Nc3ccccc3)n2c1 | 7.2% | u | u | -10.3%[10 µM] | 11.4% | -10.8%
CN(Cc1ccccc1)C(c1cc2ccccc2o1)c1nnnn1C(C)(C)C (stereo not drawn) | x | u | 18.4µM* | x | x | 7.6%
COc1cccc(N2CC(C(=O)NCC(F)(F)F)NC2=O)c1 (stereo not drawn) | x | x | x | x | x | 14.0%[176 µM]
Fc1cccc(Nc2nc(-c3ccccc3)no2)c1 | x | x | x | x | x | 35.5µM*
FC(F)(F)c1ccc(C(c2ccc(C(F)(F)F)cc2)N2CCNCC2)cc1 | x | x | x | x | x | -2.4%
SMILES | Gal4-VP16 FLuc | TDP1 cell CPT | DT40 TDP1 no CPT | RORgamma inh | ELG1 DNA repair | 12-LOX inh
Cc1nnc([C@@H]2CC(F)(F)CN2C(=O)c2ccc3ncccc3c2)o1 | x | x | x | x | x | 19.1%
Cc1cc(O)c(/C=N/OCc2ccc(Cl)cc2Cl)c(=O)o1 | u | 14.6µM* | u | 12.6µM* | -14.6% | -12.0%
Cc1ccc(S(=O)(=O)N2CCOCC2)cc1NC(=O)CSc1ccc(Cl)cc1 | x | u | u | x | -5.0% | -7.3%
CN(C)CCNC(=O)c1cc(-c2ccccc2F)cc2c1OCCN2Cc1cccnc1 | x | x | x | x | x | 3.7%[176 µM]
CC(=O)N1CCSc2ccc(S(=O)(=O)NCCc3ccc(C)cc3)cc21 | u | 23.1µM* | 20.6µM* | 40.5% | u | -10.3%
Cc1ccsc1C(=O)OCC(=O)c1cc(C)n(C)c1C | x | -22.7% | u | x | u | 25.8%
COc1ccc(C(=O)N2CCC(N3C(=O)C(OC)C34CCOCC4)CC2)c(OC)c1 (stereo not drawn) | x | x | x | x | x | 14.6%
O=[N+]([O-])c1ccc2nc(-c3ccncc3)[nH]c2c1 | -6.6% | u | u | 22.1% | u | 8.7%
Cc1noc([C@H]2CCN(Cc3ccsc3)C[C@H]2NC(=O)C2CC2)n1 | x | x | x | x | x | 26.5%
Cc1ccc(C(=O)N2CCN(c3ccc(NC(=O)c4ccc5c(c4)OCCO5)cc3)CC2)cc1 | -6.6% | 16.4µM* | u | 22.2% | u | -8.4%
CCOc1ccccc1N(CC(=O)Nc1cccc(OC)c1)S(=O)(=O)c1ccccc1 | -4.2% | 29.1µM* | u | -7.2% | -0.4% | 127.4%
CCn1cnnc1CC1CCN(C(=O)NC)C1 (stereo not drawn) | x | x | x | x | x | 21.8%
CCCC(=O)N(Cc1cc2cc(OC)ccc2[nH]c1=O)c1ccc(OC)cc1 | x | u | u | x | x | -1.4%
S=C(c1ccc(-c2ccc(Cl)cc2)o1)N1CCCCC1 | u | u | u | u | u | 15.8µM*
COCCNc1ccc(-c2noc([C@@H]3CCCN3Cc3cc(OC)c(OC)c(OC)c3)n2)cn1 | x | x | x | x | x | 51.5%
Cc1cc2c(cc1C)C(=O)C(=O)N2 | x | u | u | x | x | -6.2%
COc1cc2c(cc1CNC(=O)Cn1nc(C)n(Cc3ccccc3)c1=O)CCC2 | x | x | x | x | x | 11.0%
COc1cccc(NC(=O)C2CC(=O)N/C(=N/NC(=O)c3ccc(C)cc3)S2)c1 (stereo not drawn) | 11.2µM* | 9.6% | 4.4% | 6.31µM* | 7.9% | 2.5%

From PubChem
